Data on 40 compounds can be found in PubChem BioAssay (NCI).

This is part of a sample that, as a whole, favours compounds with a hit. Of some 83,000 tested, about 20% had one in any assay.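 For each line, cells grew in 96-well plates with the test compound present at a single concentration for 48 hours.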 The source made the active and inactive calls.

For the test, the system named is NCI-H460 lung. The test is described as follows: NCI-60 one-dose screen, 48 h (100 = growth as untreated, 0 = no growth, -100 = all killed). Particulars: 10 µM unless noted. On the procedure: Growth inhibition of the NCI-H460 human Non-Small Cell Lung tumor cell line is measured as a screen for anti-cancer activity. Cells are grown in 96 well plates and exposed to the test compound for 48 hours. Compounds are tested at a single concentration, which is 10^-5 M for most compounds. The reported endpoint is percent growth (GI% or GIPRCNT), where numbers from 0 - 100% represent growth inhibition, and numbers from -100% - 0 represent cell death. For example, a value of 40 represents 60% growth inhibition. A value of 0 means no net growth occurred over the course of the experiment. A value of -40 indicates 40% of cells at the beginning of the experiment died by the end of the experiment. A value of -100 means all cells are dead at the end of the experiment.
NCI-60 Human Tumor Cell Lines Screen was performed using the standard one-dose NCI protocol, which is described in more detail at https://dtp.cancer.gov/discovery_development/nci-60/default.htm.
Compounds with GIPRCNT values below 10 were considered active. Activity score was based on GIPRCNT using the following formula: […]
Score is 0 for GIPRCNT values of 100 or above, 50 for GIPRCNT values of 0, and 100 for GIPRCNT values of -100.
As for `CCOC(=O)c1c(Cl)c2c(n1Cc1ccccc1)-c1oncc1CCC2`, the growth is 81% (inactive).
Next, `O=C(c1ccccc1)N(CCc1ccc(Cl)cc1)C(=S)N(C(=O)c1ccccc1)c1ccccc1`: 106% (inactive); `O=C(NC(=S)Nc1cccc(NC(=S)NC(=O)c2ccccc2)c1)c1ccccc1`: 46.4% (inactive).
Take `O=S1(=O)N(Cc2ccccc2)[C@@H](Cc2ccccc2)C2O[C@H]2[C@H](Cc2ccccc2)N1Cc1ccccc1` (stereo not given in full): the growth is 9.31% (active).
The result for `O=C(c1nc2ccccc2[nH]1)C1C(c2ccc(F)cc2)C2CC3CCCCC3N2[C@@]12C(=O)Nc1ccc(Cl)cc12` (stereo not given in full) reads 21.4% (inactive).
The result for `CCN1C(=O)N(c2ccccc2)C2NN=c3s/c(=C4\C(=O)N(C(C)C)c5ccccc54)c(=O)n3C21` (stereo not given) reads 5.98% (active); that for `NC(CCc1nc2ccccc2c(=O)[nH]1)C(=O)O` (stereo not given), 108% (inactive).
Regarding `COc1ccc(C2C3=C(COC3=O)N(CCO)c3cc4c(cc32)CCC4)cc1` (stereo not given), the growth was 25.9% (inactive).
Next, `CN1CCN(Cc2ccc(NC(=O)c3[nH]ncc3Nc3cc(OC4CCCC4)ncn3)cc2)CC1`: 22.2% (inactive); `COC(=O)/C(=C\c1c(C)[nH]c2ccccc12)S(=O)(=O)c1ccccc1`: -7.04% (active); `COc1ccc(-n2c(C(O)c3ccccc3)n[nH]c2=S)cc1` (stereo not given): 108% (inactive).
The result for `FC(F)(F)c1cccc(Nc2nc3ccccc3nc2Nc2cccc(C(F)(F)F)c2)c1` reads -59.4% (active).
On to `CCCCc1ccc(NS(=O)(=O)c2cc3c4c(c2)CCN4C(=O)CC3)cc1`, for which the growth is 4.33% (active).
Next, `O=C1c2ccccc2C(=O)c2c1ccc1[nH]c(CCl)nc21`: 1.46% (active); `COc1cc2c(cc1OC)C(=O)C(CC1CCN(C(=O)Nc3ccc(C)cc3)CC1)C2` (stereo not given): 97.3% (inactive).
Turning to `O=C(/C=C/c1ccc(C(F)(F)F)cc1)c1ccc(Nc2nc(NCCO)nc(N3CCOCC3)n2)cc1`, the growth is 11.7% (inactive).
On to `Nc1ccc(-c2nn3c(CCC(=O)c4nc5ncccc5[nH]4)nnc3s2)c(O)c1`, for which the growth is 93.4% (inactive).
For the compound `O=S1(=O)CCN(Cc2ccccc2)CC1`, the growth is 103% (inactive).
`CC(C)CCOc1ccc(-c2n[nH]c(C(F)(F)F)c2-c2cncc(C#N)c2)c(O)c1`: the growth was 3.48% (active).
Next, `O=c1oc2ccc(Cl)cc2c(=O)n1-c1ccc(F)cc1F`: 7.56% (active); `COc1ccc(-n2c(C(O)c3ccccc3)nn(CN3CCOCC3)c2=S)cc1` (stereo not given): 111% (inactive); `O=C(Nc1ccc(F)cc1F)c1cc(Br)ccc1O`: 4.52% (active).
On to `CCOC(=O)C1(C(=O)OCC)N=C(c2ccccc2)C=C1c1ccccc1`, for which the growth is 104% (inactive).
Next, `CCOC(=O)C1=C(C)N=c2s/c(=C\c3cc(Cl)ccc3O)c(=O)n2C1c1ccc(OC)cc1` (stereo not given): 91.6% (inactive); `CCOC(=O)c1cnc2ccc(Cl)cc2c1NCCCN(C)C`: 1.86% (active); `O=C1NC(=O)C(=Cc2cn(Cc3cn(Cc4ccc(Cl)cc4Cl)nn3)c3ccccc23)C(=O)N1`: 51.7% (inactive).
The result for `CC(=O)c1ccc(Nc2nc(NCCO)nc(Nc3ccc(Cl)cc3)n2)cc1` reads 93.6% (inactive); that for `CCC1=C[C@]2(C3CC(=O)N(c4ccccc4)C3=O)CC(C(C)(C)C)C[C@@H]2[C@@H]2C(=O)N(c3ccccc3)C(=O)[C@H]12` (stereo not given in full), 93.3% (inactive); that for `CCN1C(=O)N(CC)C2C1NN=c1s/c(=C3\C(=O)N(CC(C)(C)C)c4ccccc43)c(=O)n12` (stereo not given), 4.52% (active).
Next, `COC(=O)c1c2c(c(C)[n+]([O-])c1C)C(=O)C=C(NCc1ccccc1)C2=O`: -13.1% (active).
With `O=C(Nc1ccc(F)c(Cl)c1)Nc1ccc(Cl)c(Cl)c1`, the growth is 76.9% (inactive).
The result for `Cc1nc2ccccc2c(/C=C/c2ccccc2)c1C(=O)/C=C/c1ccc(Cl)cc1` reads -37.6% (active); that for `CCN(CC)c1cc(C)c2cc(NC(=O)c3cccc(OC)c3)ccc2n1`, 57.1% (inactive); that for `COc1cc(/C=C/C(=O)c2ccc(Cl)cc2)cc(CN2CCCCC2)c1O`, 94.3% (inactive).
On to `O=c1oc2ccc(Br)cc2c(=O)n1-c1ccc(Cl)cc1F`, for which the growth was 2.87% (active).
For `Nc1nc(Nc2cccc(F)c2)nc2ccccc12`, the growth is 31.6% (inactive).
For the compound `O=Nc1c(O)ccc2ccccc12.O=Nc1c(O)ccc2ccccc12.O=Nc1c([O-])ccc2ccccc12.[Fe+3]`, the growth was 105% (inactive).
Next, `O=Cc1cc2ccccc2nc1Nc1nccs1`: 61.8% (inactive).
The result for `Nc1cccc(Nc2cc(S(=O)(=O)O)c(N)c3c2C(=O)c2ccccc2C3=O)c1` reads 108% (inactive); that for `NC1C(N)C(N)C1N` (stereo not given), 113% (inactive).
